Only some compounds are listed: those with a hit (about 11% of all), similar ones and a draw of the others.
ALDH1A1 inh: ALDH1A1 (human) enzyme inhibition; 220,000 compounds, 7.3% hits; Potency, µM (series often up to 75.3 µM), most hits filed as inhibitors; Purified ALDH1A1, NADH fluorescence, propionaldehyde substrate; AID 1030
PNC assembly inh: inhibitors of perinucleolar compartment assembly; PC3M PTB-GFP, PNC prevalence imaging, 16 h; hits give low values; activity change (PNC), negative = inhibition, % at 10 µM; 140,000 compounds, 3.1% hits; AID 2417;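 active = readout at or below -70, meaning at least 70% loss of cells showing the perinucleolar compartment, a nuclear body marking cancer cells; inconclusive = readout between -30 and a set limit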
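Compounds are pinned in duplicate onto adhered PC3M cells stably expressing GFP-tagged PTB and incubated 16 h at 37 C. Cells are then fixed, nuclei stained with Hoechst, and PNC-positive cells counted.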
IMPase inh: IMPase inhibition in cells. CHO-M1 cells, IP1 accumulation, HTRF TR-FRET ratio. inhibition (IP1 accumulation), % at 46.1 µM. 120,000 tested, under 10 active. AID 901; active = well fitted curve in the direction sought with a large enough effect in the signal ratio, not every such curve was filed as active; inconclusive = small, poorly fitted or top-dose-only effect, or a change in a side signal; inactive = no such curve, though single readings can be large or run the other way; the % refers to the signal ratio;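 note: cells stimulated with carbachol in lithium chloride buffer; higher means more IMPase inhibition seen as more IP1 and lower FRET ratio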
Target sequence (P97697 whole entry, looked up): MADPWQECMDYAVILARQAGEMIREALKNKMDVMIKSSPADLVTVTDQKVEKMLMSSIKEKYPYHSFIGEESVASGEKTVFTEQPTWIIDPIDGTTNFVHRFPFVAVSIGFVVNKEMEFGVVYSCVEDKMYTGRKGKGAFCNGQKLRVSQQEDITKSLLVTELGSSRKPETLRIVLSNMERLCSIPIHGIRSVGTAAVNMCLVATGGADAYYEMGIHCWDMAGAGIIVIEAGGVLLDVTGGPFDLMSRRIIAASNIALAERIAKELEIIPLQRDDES
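Seeded CHO-M1 cells were dosed with compound at up to 46 uM, stimulated with carbachol for 30 min, then lysed in IP-One detection reagents. Higher IP1 lowers the TR-FRET signal.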
IMPase Li inh: membrane-permeable IMPase blocker, potentiated with lithium; CHO-M1 cells, IP1 TR-FRET (IP-One), carbachol + lithium; Potency, µM (top dose mostly 59.4 µM), hits mostly inhibitors; 210,000 compounds, 0.35% hits; AID 1457; active = well fitted inhibition curve with a large enough effect; inconclusive = small, poorly fitted or top-dose-only effect; inactive = no such curve, though single readings can be large or run the other way;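 note: IP1 builds up when IMPase is blocked and the TR-FRET signal falls; nearly all actives have a fitted effect of over 50% in size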
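CHO cells stably expressing M1 receptor (2000/well) were cultured 16–30 h, then exposed to compounds with a small lithium addition for 30 min at 37C. IP1 was measured by TR-FRET competition; AC50 from Hill fits.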
HPGD block: blocks human HPGD enzyme activity; P15428; purified HPGD, NADH fluorescence kinetic, PGE2 substrate; Potency, µM, actives largely listed as inhibitors; 150,000 compounds, 4.3% hits
Target sequence (P15428 whole entry, looked up): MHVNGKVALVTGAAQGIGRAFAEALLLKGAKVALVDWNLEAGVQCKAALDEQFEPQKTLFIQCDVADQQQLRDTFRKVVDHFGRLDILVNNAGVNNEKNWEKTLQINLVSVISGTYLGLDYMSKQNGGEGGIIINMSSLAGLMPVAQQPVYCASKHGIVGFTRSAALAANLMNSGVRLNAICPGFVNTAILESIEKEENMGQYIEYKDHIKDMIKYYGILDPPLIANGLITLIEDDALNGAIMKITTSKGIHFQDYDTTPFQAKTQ
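NADH formation kinetics: reaction with 30 uM PGE2 and 1 mM NAD+ (final), 20 nM enzyme, Tris-HCl pH 8 with Tween 20, after 15 min compound preincubation at room temperature. Fluorescence change, last versus first of five reads.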
Large screens that a line does not name were inactive; ! = not active in a repeat. Unless noted, calls come from the whole dose curve; as a rule, active = well fitted inhibition curve with a large enough effect (not every such curve was filed as active); inconclusive = small, poorly fitted or top-dose-only effect, or another doubt; inactive = no such curve, though single readings can be large or run the other way.

CCn1c(=O)cc(OCC(=O)N2CCN(c3cccc(C(F)(F)F)c3)CC2)c2ccccc21	ALDH1A1 inh 11µM, HPGD block inconclusive
COCCCNCC#CCOc1ccc(OC)cc1	ALDH1A1 inh 8.9µM (no result: PNC assembly inh, IMPase inh, HPGD block)
CCOC(=O)C1CCN(C(C)=C2C(=O)c3ccccc3C2=O)CC1	ALDH1A1 inh 17.8µM
C/C(N)=C(/C#N)C(=O)COC(=O)Cc1coc2ccc3ccccc3c12	ALDH1A1 inh inconclusive (no result: PNC assembly inh, IMPase inh, HPGD block)
NC(CO)(CO)CO	none (no result: PNC assembly inh, IMPase inh)
Cc1cc(C)cc(NS(=O)(=O)c2ccc(NC(=S)NC(=O)c3cccs3)cc2)c1	ALDH1A1 inh 10µM, PNC assembly inh inconclusive (no result: IMPase inh)
COc1ccc(NC(=S)N2CCN(c3ccccn3)CC2)cc1OC	ALDH1A1 inh 25.1µM, PNC assembly inh -115.2 (no result: IMPase Li inh, HPGD block)
CN(C)c1ccc(/C=N/N2C(=S)SC(C)(C)C2N(O)C(=O)Nc2ccc([N+](=O)[O-])cc2)cc1 (configuration not stated)	ALDH1A1 inh 12.6µM
CCS(=O)(=O)Nc1ccc(C2=NN(S(C)(=O)=O)C(c3cccs3)C2)cc1 (configuration not stated)	ALDH1A1 inh inconclusive (no result: PNC assembly inh, IMPase inh, HPGD block)
Cc1ccc2nc(SCc3nnc(-c4cccs4)o3)[nH]c2c1	ALDH1A1 inh 22µM, PNC assembly inh inconclusive, HPGD block 32µM
COc1ccc(CC(=O)OCc2cc3cccc(C)c3[nH]c2=O)cc1	ALDH1A1 inh inconclusive, PNC assembly inh inconclusive, IMPase Li inh inconclusive, HPGD block inconclusive
Cc1nc(N=Nc2cc(S(=O)(=O)O)ccc2S(=O)(=O)O)c(COP(=O)(O)O)c(C=O)c1O	HPGD block inconclusive (no result: PNC assembly inh)
CC(Nc1nc2ncn(Cc3ccccc3)c2c(=O)[nH]1)C(=O)O (configuration not stated)	PNC assembly inh inconclusive, HPGD block 28µM
Cc1nc(Nc2ccccc2)c2nc(-c3ccccc3)n(CCCN3CCCCC3C)c2n1 (configuration not stated)	none (no result: PNC assembly inh, IMPase inh)
O=C1OC(=O)c2ccccc21	none (no result: PNC assembly inh, IMPase inh)
Nc1cc(Cl)ccc1N1CCCCCC1	ALDH1A1 inh 18µM (no result: PNC assembly inh, IMPase inh, HPGD block)
CCCCN1C(=O)/C(=c2\sc3nc(=O)c(-c4ccccc4)nn3c2=O)c2ccccc21	ALDH1A1 inh 4.5µM, HPGD block 25µM
Cc1cc(N2C(=O)C(O)=C(C(=O)c3ccco3)C2c2cccnc2)no1 (configuration not stated)	PNC assembly inh inconclusive, IMPase Li inh inconclusive
CCN(CC)S(=O)(=O)c1ccc(N2CCOCC2)c(NC(=O)c2ccccc2F)c1	ALDH1A1 inh inconclusive (no result: PNC assembly inh, IMPase inh, HPGD block)
Cc1ccc(S(=O)(=O)N2C(=O)C(c3ccccc3)SC2=Nc2ccccc2)cc1 (configuration not stated)	ALDH1A1 inh 8.9µM, HPGD block 10µM
CCCCC=O	none (no result: PNC assembly inh, IMPase inh)
O=c1c2ccccc2nc(N/N=C/c2c(O)ccc3ccccc23)n1O	ALDH1A1 inh inconclusive, HPGD block 22µM
COc1ccccc1NC(=O)Cn1cnc2c(cnn2-c2ccccc2)c1=O	none
Cc1ccc(/C=C/C(=O)Nc2cccnc2)o1	ALDH1A1 inh 10µM, PNC assembly inh inconclusive, HPGD block 22µM (no result: IMPase inh)
Cc1ccc(C)c(CSc2nnc(-c3ccccn3)n2N)c1	ALDH1A1 inh 10µM, PNC assembly inh inconclusive, HPGD block 16µM
O=C(COC(=O)Cc1ccccc1F)Nc1ccc(Cl)cn1	ALDH1A1 inh 12.6µM (no result: PNC assembly inh, IMPase inh, HPGD block)
COc1ccc(-c2nc3cnc(OC)nc3n(-c3ccccc3)c2=O)cc1	ALDH1A1 inh inconclusive (no result: PNC assembly inh, IMPase inh, HPGD block)
COc1cc(/C=C(\C#N)C(N)=O)ccc1OS(=O)(=O)c1ccc(C)cc1	ALDH1A1 inh 18µM, HPGD block 28µM (no result: IMPase inh)
CCCC[C@@H](C=O)NC(=O)[C@H](CC(C)C)NC(=O)[C@H](CC(C)C)NC(C)=O	IMPase Li inh inconclusive (no result: PNC assembly inh, IMPase inh)
COc1ccc(OC)c(NC(=O)c2nc(-c3ccccc3)oc2C)c1	ALDH1A1 inh inconclusive (no result: PNC assembly inh, IMPase inh, HPGD block)
CC(=O)NC(=S)NNC(=O)CCc1ccccc1	ALDH1A1 inh 20µM (no result: PNC assembly inh, IMPase inh, HPGD block)
Cc1c2ccccc2c(C)c2c1ccc1ccccc12	HPGD block inconclusive (no result: PNC assembly inh, IMPase inh)
Cc1nc(C)n(CC(O)COc2ccc3c(c2)CCC3)n1 (configuration not stated)	PNC assembly inh inconclusive
CCCn1c(SCC(=O)N2CCCC(C)C2)nnc1-c1ccccn1 (configuration not stated)	ALDH1A1 inh inconclusive (no result: PNC assembly inh, IMPase inh, HPGD block)
COc1cc(/C=N/NC(=O)CCC(=O)NCc2ccccc2)cc(OC)c1OC	none (no result: IMPase inh)
Cc1cc(SCC(=O)NC(=O)NCc2ccco2)nc2ccccc12	ALDH1A1 inh inconclusive
CCCN1C[C@@H](CSC)C[C@H]2c3cccc4[nH]cc(c34)C[C@@H]21	none (no result: ALDH1A1 inh, PNC assembly inh, IMPase Li inh, HPGD block)
CCn1c(O)c(/C=N/N=C2CCCC2)c2ccc(C3=NNC(=O)CC3)cc21	ALDH1A1 inh inconclusive, HPGD block 16µM
COc1ccc(Br)cc1CN(C)CC(=O)Nc1c(Cl)cccc1Cl	PNC assembly inh inconclusive, HPGD block 16µM
O=C(N/N=C/C=C/c1ccccc1[N+](=O)[O-])c1cc(-c2ccccc2)n[nH]1	ALDH1A1 inh inconclusive, HPGD block 25µM (no result: IMPase inh)
Cc1ccc(NCc2ccc(O)c3ncccc23)cc1	none (no result: PNC assembly inh, IMPase inh, HPGD block)
COc1ccc(N2C(=O)CC(N3CCOCC3)C2=O)cc1 (configuration not stated)	ALDH1A1 inh 25µM, PNC assembly inh inconclusive
Cn1c(=O)c(=O)n(C)c2cc(N3CCCC3)c(NC(=O)c3ccccc3F)cc21	none (no result: ALDH1A1 inh, PNC assembly inh, IMPase Li inh, HPGD block)
COCC(=O)N1CCC[C@@]2(CCN(c3ccccn3)C2)C1	ALDH1A1 inh inconclusive (no result: PNC assembly inh, IMPase inh)

Screens: PubChem, National Center for Advancing Translational Sciences (NCATS)
